# In the antibiotic and cytotoxicity screens of Wong et al. (2023):
# The campaign covered roughly 39,000 compounds. About 3,300 (8.5%) were called active. This excerpt belongs to a sample that is enriched for actives.
# System: HepG2
# Assay: cytotoxicity call (relative viability < 0.9)
# Conditions: 10 µM
row,Structure (SMILES),cytotoxicity call
1,COc1ccc(NC(=O)N(C)C[C@H]2Oc3c(NS(C)(=O)=O)cccc3C(=O)N([C@@H](C)CO)C[C@H]2C)cc1,inactive
2,C[C@@H]1CCCCO[C@H](CN(C)CC2CC2)[C@H](C)CN([C@@H](C)CO)C(=O)c2cc(NC(=O)Cc3ccccc3)ccc2O1,inactive
3,O=c1ccn([C@H]2O[C@H](CO)[C@@H](O)[C@@H]2O)c(=S)[nH]1,active
4,COc1ccc(S(=O)(=O)N(C)C[C@H]2OCc3cn(nn3)CCCC(=O)N([C@H](C)CO)C[C@H]2C)cc1,inactive
5,Cc1noc(C)c1NC(=O)N(C)C[C@H]1Oc2ccc(NC(=O)Cn3cnnn3)cc2CC(=O)N([C@H](C)CO)C[C@@H]1C,inactive
6,C[C@@H]1CN([C@@H](C)CO)C(=O)c2cccc(NS(=O)(=O)c3cn(C)cn3)c2O[C@@H]1CN(C)C(=O)Nc1ccc2c(c1)OCO2,inactive
7,C[C@@H]1CCCCO[C@@H](CN(C)CC2CCCCC2)[C@H](C)CN([C@@H](C)CO)C(=O)c2cc(NC(=O)Nc3ccccc3)ccc2O1,inactive
8,CO[C@H]1CCCNC1,inactive
9,C[C@@H]1CCCCO[C@@H](CN(C)C(=O)C2CCCCC2)[C@H](C)CN([C@@H](C)CO)C(=O)c2cc(NS(=O)(=O)c3ccc(F)cc3)ccc2O1,inactive
10,CC(C)C[C@H]1NC(=O)[C@@H](CCCN)NC(=O)[C@H](C(C)C)NC(=O)[C@H]2CCCN2C(=O)[C@@H](Cc2ccccc2)NC(=O)[C@@H](CC(C)C)NC(=O)[C@@H](CCCN)NC(=O)[C@H](C(C)C)NC(=O)[C@H]2CCCN2C(=O)[C@@H](Cc2ccccc2)NC1=O,active
11,C[C@@H]1CCCCO[C@H](CN(C)Cc2ccc(Cl)c(Cl)c2)[C@@H](C)CN([C@@H](C)CO)C(=O)c2cc(NS(=O)(=O)c3ccc(F)cc3)ccc2O1,inactive
12,COCCOC(=O)N1C(=O)[C@@]2(c3ccccc31)[C@H](c1ccc(O)cc1)N1[C@H](c3ccccc3)[C@H](c3ccccc3)OC(=O)[C@H]1[C@@H]2C(=O)N1CCc2cc(OC)c(OC)cc2C1,inactive
13,COc1ccc(S(=O)(=O)N(C)C[C@@H]2OCCCC[C@H](C)Oc3ccc(NS(=O)(=O)c4ccc(Cl)cc4)cc3C(=O)N([C@H](C)CO)C[C@H]2C)cc1,active
14,NC[C@H]1COC2(CCCCC2)O1,inactive
15,Cc1noc(C)c1S(=O)(=O)Nc1ccc2c(c1)CC(=O)N([C@@H](C)CO)C[C@H](C)[C@H](CN(C)Cc1ccc3c(c1)OCO3)O2,inactive
16,C[C@H](CO)N1C[C@H](C)[C@@H](CN(C)S(C)(=O)=O)Oc2ccc(NS(=O)(=O)c3ccc(F)cc3)cc2C1=O,inactive
17,C[C@H](CO)N1C[C@H](C)[C@H](CN(C)C)Oc2cc(C#CCN(C)C)ccc2S1(=O)=O,inactive
18,Cc1noc(C)c1S(=O)(=O)N(C)C[C@@H]1Oc2ccc(NC(=O)CCCN(C)C)cc2C(=O)N([C@@H](C)CO)C[C@@H]1C,inactive
19,C[C@@H]1CN([C@H](C)CO)S(=O)(=O)c2ccc(C#CC3(O)CCCC3)cc2O[C@H]1CN(C)C(=O)Nc1ccccc1,inactive

row,Structure (SMILES),cytotoxicity call
1,C[C@@H]1CN([C@@H](C)CO)C(=O)c2cccc(NS(=O)(=O)c3ccc(F)cc3)c2O[C@H]1CN(C)Cc1ccc(Oc2ccccc2)cc1,inactive
2,C[C@H]1CN([C@@H](C)CO)C(=O)Cc2cc(NC(=O)NC3CCCCC3)ccc2O[C@@H]1CN(C)Cc1ccc(Oc2ccccc2)cc1,inactive
3,C[C@H]1CN([C@@H](C)CO)S(=O)(=O)c2ccc(C#Cc3ccc(F)cc3)cc2O[C@H]1CN(C)S(=O)(=O)c1cn(C)cn1,inactive
4,Cc1noc(C)c1NC(=O)N(C)C[C@@H]1Oc2ncc(C#CCN(C)C)cc2C(=O)N([C@H](C)CO)C[C@H]1C,inactive
5,N=C(N)c1ccc(C(N)=O)cc1,inactive
6,COc1ccc2c(c1)OCc1c-2oc2cc(OC)ccc12,inactive
7,C[C@H]1CN([C@@H](C)CO)C(=O)c2cc(N(C)C)ccc2O[C@H]1CN(C)S(=O)(=O)c1ccc(Cl)cc1,inactive
8,CCCC(=O)Nc1ccc2c(c1)C(=O)N(C)C[C@@H](OC)[C@H](C)CN(S(=O)(=O)c1cn(C)cn1)[C@H](C)CO2,inactive
9,Cc1ccc(S(=O)(=O)N(C)C[C@@H]2Oc3ccc(NC(=O)Nc4ccc(C(F)(F)F)cc4)cc3C(=O)N([C@H](C)CO)C[C@@H]2C)cc1,active
10,Cl.O=C1CC2(CCCC2)CC(=O)N1CCCCN1CCN(c2ncccn2)CC1,active
11,O=S(=O)(c1cccc(OC(F)F)c1)N1[C@@H]2CC[C@@H](C2)[C@H]1c1nc2cccc(OCc3ccccc3)c2[nH]1,inactive
12,Cc1ccc(C(=O)C(C)CN2CCCCC2)cc1.Cl (configuration not stated),inactive
13,C=CCC[C@H](Cc1ccc(F)cc1)C(=O)OC[C@@H](Cc1c[nH]c2ccccc12)NC(=O)[C@H](CC=C)CC(=O)N[C@@H](CO)Cc1ccccc1,active
14,Cc1ccccc1S(=O)(=O)N1C[C@@H](O)COC[C@H]2O[C@@H](CC(=O)N3CCC(Cc4ccccc4)CC3)CC[C@@H]21,inactive
15,C[C@H](CO)N1C[C@H](C)[C@H](CN(C)C(=O)CN(C)C)Oc2ncc(C#CC(C)(C)O)cc2C1=O,inactive
16,CCO[C@@H]1OC(C(=O)N2CCN(Cc3ccccc3)CC2)=C[C@H](c2ccc(Br)cc2)[C@H]1CCCOC(=O)NCCCCCC(=O)NO,inactive
17,C[C@H]1CN([C@@H](C)CO)C(=O)Cc2cc(NC(=O)NC3CCCCC3)ccc2O[C@H]1CN(C)Cc1ccc(Oc2ccccc2)cc1,active
18,C[C@@H]1CCCCO[C@H](CN(C)Cc2ccccc2)[C@@H](C)CN([C@@H](C)CO)C(=O)c2cc(NC(=O)Nc3cccc4ccccc34)ccc2O1,active
19,C[C@@H]1CN([C@H](C)CO)C(=O)c2cc(NC(=O)Nc3cccc4ccccc34)ccc2O[C@@H]1CN(C)Cc1ccc(Oc2ccccc2)cc1,active

row,Structure (SMILES),cytotoxicity call
1,C[C@@H]1CN([C@@H](C)CO)C(=O)Cc2cc(NC(=O)Nc3ccc(C(F)(F)F)cc3)ccc2O[C@H]1CN(C)Cc1ccncc1,inactive
2,COc1ccc([Si](C)(C)[C@H]2[C@H](CCn3cc([C@H](O)c4ccccc4)nn3)O[C@@]3(C(=O)N(Cc4ccc(N5C(=O)c6cccc7cccc5c67)cc4)c4ccccc43)[C@@H]2C)cc1,inactive
3,COc1ccc(NC(=O)Nc2ccc3c(c2)C(=O)N([C@H](C)CO)C[C@@H](C)[C@H](CN(C)C(=O)Nc2ccccc2)OCCCC[C@@H](C)O3)cc1,inactive
4,COc1ccc(S(=O)(=O)Nc2ccc3c(c2)C(=O)N([C@H](C)CO)C[C@@H](C)[C@@H](CN(C)Cc2ccc4c(c2)OCO4)OCCCC[C@@H](C)O3)cc1,inactive
5,COc1ccc(Sc2ccc(N(C(=O)c3ccccc3Cl)C(=O)c3ccccc3Cl)cc2C#N)cc1,active
6,C[C@@H]1CCCCO[C@@H](CN(C)S(=O)(=O)c2ccc(Cl)cc2)[C@H](C)CN([C@@H](C)CO)C(=O)c2cc(NC(=O)Nc3ccc4c(c3)OCO4)ccc2O1,inactive
7,CC(C)(C)[S@](=O)N1Cc2cc(C(=O)N3CCc4ccccc4C3)nc(-c3cccc(-c4cncnc4)c3)c2[C@@H]1CCO,inactive
8,C[C@@H]1CCCCO[C@@H](CN(C)S(=O)(=O)c2cn(C)cn2)[C@H](C)CN([C@H](C)CO)C(=O)c2cc(NC(=O)Nc3cccc4ccccc34)ccc2O1,inactive
9,C[C@@H]1CN([C@@H](C)CO)C(=O)c2cccc(NS(=O)(=O)c3ccccc3)c2O[C@@H]1CN(C)Cc1ccc(-c2ccccc2)cc1,inactive
10,C[C@@H]1CN([C@H](C)CO)C(=O)c2cc(NC(=O)Nc3ccc(C(F)(F)F)cc3)ccc2O[C@@H](C)CCCCO[C@@H]1CN(C)Cc1ccc2c(c1)OCO2,active
11,CC(C)C(=O)O,inactive
12,C[C@H](CO)N1C[C@H](C)[C@H](CN(C)Cc2ccccc2)Oc2ccc(NC(=O)Nc3ccc(C(F)(F)F)cc3)cc2CC1=O,active
13,C[C@H]1CN([C@@H](C)CO)C(=O)c2cccc(NC(=O)c3nc4ccccc4s3)c2O[C@@H]1CN(C)Cc1ccc(Oc2ccccc2)cc1,inactive
14,Cc1ccccc1/C=C(\C#N)c1nc(-c2ccccc2)cs1,active
15,COc1ccc(C=CC(=O)O)cc1OC,inactive
16,Cc1ccc(S(=O)(=O)N(C)C[C@H]2OCCCC[C@H](C)Oc3ccc(NC(=O)Nc4cccc5ccccc45)cc3C(=O)N([C@H](C)CO)C[C@H]2C)cc1,inactive
17,CNCc1cnc(NC)nc1,inactive
18,COc1ccc([Si](C)(C)[C@H]2[C@H](CCO)O[C@@]3(C(=O)N(Cc4ccc(N(C=O)c5ccccc5)cc4)c4ccccc43)[C@@H]2C)cc1,active
19,C[C@@H]1CN([C@@H](C)CO)C(=O)c2cc(-c3cccnc3)cnc2O[C@H]1CN(C)C(=O)Nc1ccc2c(c1)OCO2,inactive
